The source of these data is the supplement of paper PMC13380429.

Unmarked numbers belong to inactive results.

The experiment has as its system Vero E6 infected with SARS-CoV-2. The experiment is described as follows: inhibition of SARS-CoV-2 cytopathic effect; higher = more antiviral protection, active = above 15. Particulars: 48 h. For orientation: Protection from cytopathic effect is a common read-out in antiviral testing.

Consider `O=C(OCC(COC(=O)c1cccnc1)(COC(=O)c1cccnc1)COC(=O)c1cccnc1)c1cccnc1` [niceritrol], for which the “inhibition of SARS-CoV-2 cytopathic effect” value (“inhibition” for short) (1 nM) is -3.51%; the “inhibition” value (8.33 nM) was -0.29%; the “inhibition” value (100 nM) was 2.18%; the “inhibition” value (833.33 nM) is 0.03%; the “inhibition” value (10000 nM) was 6.17%.
Regarding `CCOc1cc2ncc(C#N)c(Nc3ccc(OCc4cccc(F)c4)c(Cl)c3)c2cc1NC(=O)/C=C/CN(C)C`, the “inhibition” value is, setting by setting: (1 nM) -1.73%; (8.33 nM) -3.51%; (100 nM) -7.95%; (833.33 nM) -12%; (10000 nM) -22%.
On to `CN(Cc1cnc2nc(N)nc(N)c2n1)c1ccc(C(=O)N[C@@H](CCC(=O)O)C(=O)O)cc1` [methotrexate], for which the “inhibition” value by setting is: (1 nM) -1.04%; (8.33 nM) -0.21%; (100 nM) -0.4%; (833.33 nM) 2%; (10000 nM) -1.41%.
`CCNC1(C(N)=O)CCN(c2ncnc3c2nc(-c2ccccc2Cl)n3-c2ccc(Cl)cc2)CC1`: the “inhibition” value is -2.1% (1 nM); 0.22% (8.33 nM); 1.6% (100 nM); 7.17% (833.33 nM); -0.26% (10000 nM).
For `O=C(NCNC(=O)NC1C(=O)NC(=O)N1CO)NC1C(=O)NC(=O)N1CO` (stereo not given) [imidurea], the “inhibition” value runs as follows: (1 nM) -0.15%; (8.33 nM) 0.45%; (100 nM) -1.76%; (833.33 nM) -1.38%; (10000 nM) 0.38%.
For `CC#CC(=O)N1CC[C@@H](n2c(=O)n(-c3ccc(Oc4ccccc4)cc3)c3c(N)ncnc32)C1` the same measures were -1.14%, 2.19%, 0.31%, -8.09% and -0.82%.
`O=c1ccc2ccc(OCCCCN3CCN(c4cccc5sccc45)CC3)cc2[nH]1` [brexpiprazole]: the “inhibition” value is, setting by setting: (1 nM) -0.6%; (8.33 nM) 2.4%; (100 nM) 2.49%; (833.33 nM) 2.71%; (10000 nM) -8.91%.
For `Clc1cccc(/C=N/N=C/c2cccc(Cl)c2)c1` [3,3'-dichlorobenzaldazine] the same measures were 2.78%, 1.74%, 1.33%, 1.92% and 1.46%.
Take `Clc1ccccc1C(c1ccccc1)(c1ccccc1)n1cccn1`: the “inhibition” value (1 nM) is 2.55%; the “inhibition” value (8.33 nM) was 1.8%; the “inhibition” value (100 nM) was -0.74%; the “inhibition” value (833.33 nM) is 1.1%; the “inhibition” value (10000 nM) is 0.33%.
As for `CNC(=O)c1cccc(-c2ccc3c(N4CCOC[C@@H]4C)nc(N4CCOC[C@@H]4C)nc3n2)c1`, the “inhibition” value by setting is: (1 nM) 0.89%; (8.33 nM) -1.74%; (100 nM) -1.86%; (833.33 nM) 0.43%; (10000 nM) -2.51%.
With `COc1c2ccoc2cc2oc(=O)ccc12` [bergapten], the “inhibition” value is -0.67% (1 nM); -0.91% (8.33 nM); -2.71% (100 nM); 3.76% (833.33 nM); 14.6% (10000 nM).
Taken in the same sequence, the figures for `COC[C@H](C)Oc1cc(O[C@@H](C)Cc2ccccc2)cc(C(=O)Nc2ccc(C(=O)O)cn2)c1` were -1.62%, 2.26%, 1.23%, -0.06% and 0.06%.
For `C=CCN1CC[C@]2(C)c3cc(O)ccc3C[C@H]1[C@H]2C`, the “inhibition” value by setting is: (1 nM) 1.28%; (8.33 nM) 1.94%; (100 nM) -1.86%; (833.33 nM) 0.86%; (10000 nM) 1.02%.
On to `Nc1cc(F)ccc1NC(=O)/C=C/c1cnn(C/C=C/c2ccccc2)c1`, for which the “inhibition” value (1 nM) was -1.39%; the “inhibition” value (8.33 nM) is 1.78%; the “inhibition” value (100 nM) is 0.89%; the “inhibition” value (833.33 nM) was -2.26%; the “inhibition” value (10000 nM) is -1.9%.
Taken in the same sequence, the figures for `Clc1cccc(Nc2nnc(-c3ccccc3)c3ccccc23)c1` were 1.65%, 2.3%, 2.13%, 1.98% and 2.92%.
For `Fc1cc(-c2cccc3ncc(-c4cnn(C5CCNCC5)c4)nc23)cc(F)c1CN1CCOCC1` the same measures were 1.49%, 2.64%, -2.32%, -1.44% and 63.3% (active).
For `C[C@@]1(C(=O)O)NCCc2cc(O)c(O)cc21` [salsolinol-1-carboxylic-acid] the same measures were 0.05%, -1.48%, -1.16%, 2.45% and 1.69%.
For the compound `Nc1ncnc2[nH]nc(Nc3ccc(F)cc3)c12`, the “inhibition” value is, setting by setting: (1 nM) -2.32%; (8.33 nM) -2.2%; (100 nM) -2.66%; (833.33 nM) -0.59%; (10000 nM) -5.26%.
Taken in the same sequence, the figures for `O=c1[nH]cnc2c1cnn2[C@@H]1O[C@H](CO)[C@@H](O)[C@H]1O` [allopurinol-riboside] were 0.99%, 0.92%, 2.88%, 0.52% and 1.75%.
